# Screens deposited in PubChem by National Center for Advancing Translational Sciences (NCATS).
# Compounds with a hit are over-represented: about 2.3% of the library has one in this group of screens.
# Mm-Cpn inhibitor: inhibitors of Methanococcus maripaludis chaperonin TRiC (MmCpn) | purified Mm-Cpn ATPase, ADP Transcreener TR-FRET | Potency, µM (top dose mostly 76.9 µM), without a hit: top-dose activity, negative = inhibition, actives largely listed as inhibitors | 330,000 tested, 0.031% active | AID 504842; also: potency is read from the fitted curve at half-maximal effect; % is scaled to controls: 0 for no effect and ±100 for the full control effect; nearly all actives have a fitted effect of over 80% in size
#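 Purified archaeal chaperonin (25 nM final) was preincubated with compound for 10 min at 37°C, then ATP (10 uM final) was added for 30 min at 37°C in Tris pH 7.4/KCl/MgCl2/DTT buffer. ADP was quantified by HTRF Transcreener TR-FRET.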
# CCT chaperon mod: changes cytosolic chaperonin activity; purified chaperonin ATPase assay, HTRF ADP detection, 30 min; 360,000 tested, 0.3% active; activity change, % (concentration not given with the values), hits read low; AID 651819; in the data active = activity change below about -30%; also: % is scaled to controls: 0 for no effect and ±100 for the full control effect
#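 We incubate TRiC, 40 or 20 nM final, with library compounds at 76 uM and 10 uM ATP for 30 min at 37 °C. ADP formed is detected with Transcreener HTRF reagents after 30 min at room temperature.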
# TDP43 rescue: inhibitors of TDP-43 toxicity in yeast; Potency, µM (titrated, usually from 46.1 µM), for the others: top-dose growth rescue (activation), most hits filed as activators; TDP-43 expressing yeast growth rescue, BacTiter-Glo, 24 h; AID 652104; 410,000 tested, 1.8% active; also: potency is read from the fitted curve at half-maximal effect; % of control where 0% means no effect; nearly all actives have a fitted effect of over 50% in size
#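 In this qHTS, compounds that restore growth of yeast expressing TDP-43 appear as activators. Cells (OD600=0.02, galactose medium, raffinose-pregrown) are incubated with compound 24 hr at 30 deg C and growth is quantified by BacTiter-Glo.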
# FUS suppressor: FUS proteinopathy suppression in yeast; S. cerevisiae FUS-expressing, growth rescue, OD600, 24 h; Potency, µM (series often up to 76.6 µM), most hits filed as activators; 390,000 tested, 0.24% active;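 also: potency is read from the fitted curve at half-maximal effect; plate controls were DMSO vehicle for no effect and reference control for full effect; nearly all actives have a fitted effect of over 55% in size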
#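 Steps: raffinose overnight preculture; dilution to OD 0.005 in 2% galactose minimal medium; compound addition (concentration series); 24hr at 30C, 99% humidity; absorbance read at 600 nm.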
# Abeta yeast res: A-beta toxicity reversal in yeast; Potency, µM (highest dose often 46.1 µM), hits mostly activators; AID 1347071; yeast expressing A-beta42, growth rescue, OD600, 48 h; response scale: 0% DMSO, 100% iron-clioquinol control; 410,000 tested, 0.063% active; also: potency is read from the fitted curve at half-maximal effect; nearly all actives have a fitted effect of over 55% in size
#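 Growth rescue measured by 600 nm absorbance after 48 h yeast culture at 30 C with compound. Values normalized between DMSO and an equimolar ferric chloride plus clioquinol control.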
# aSyn rescue: alpha-synuclein toxicity inhibition in yeast. Potency, µM (top dose mostly 46.1 µM), for the others: at the top dose growth rescue (activation), actives largely listed as activators. Yeast expressing alpha-synuclein, growth rescue, BacTiter-Glo, 24 h. 370,000 tested, 0.14% active; also: potency is read from the fitted curve at half-maximal effect; % of control where 0% means no effect; nearly all actives have a fitted effect of over 65% in size
#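 Galactose-induced alpha-syn yeast (OD600=0.02, raffinose-pregrown) + pinned cpd, 24 hr, 30 deg C; growth by BacTiter-Glo luminescence. Growth restoration scores as activation.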
# * hit, by the source's call; i = inactive; u = inconclusive; x = not tested or not shown. Unless noted, calls follow the shape of the dose curve; as a rule, active = well fitted curve in the direction sought with a large enough effect; inconclusive = small, poorly fitted or top-dose-only effect, or another doubt; inactive = no such curve, though single readings can be large; an effect the other way counts as inactive or inconclusive.
SMILES,Mm-Cpn inhibitor,CCT chaperon mod,TDP43 rescue,FUS suppressor,Abeta yeast res,aSyn rescue
c1ccc(-c2nc(-c3ccco3)n3ccccc23)cc1,-4%,1,25µM*,i,i,-2%
COc1ccc(OC)c(C(=O)Nc2c(O)ccc3ccccc23)c1,x,0,11µM*,u,i,1%
C(=C\c1ccnc2ccccc12)/c1ccc2c(c1)OCO2,x,x,x,x,x,-4%
CN(Cc1ccccc1)c1c([N+](=O)[O-])c(=O)n(C)c2ccccc12,-1%,-1,16µM*,u,i,u
O=C(Nc1nc2ccccc2s1)C1CCCN1S(=O)(=O)c1ccc(Cl)cc1 (stereo not given),1%,-3,18µM*,u,i,19%
O=C(Nc1nc(-c2ccccn2)cs1)c1ccc(Cl)s1,-3%,1,u,i,i,-15%
COc1ccc(-c2csc(NC(=O)CSCC(=O)Nc3cc(C)on3)n2)cc1,0%,-2,35%,x,i,5%
COc1cccc(Nc2nc(N)c([N+](=O)[O-])c(NCc3ccccc3)n2)c1,1%,0,25µM*,i,i,2%
Cc1cc2c(c(Sc3ccccc3)n1)C(=O)OC2,0%,-1,3.2µM*,i,i,x
Cc1ccccc1CN1CCCCC(NC(=O)C2CCCC2)C1=O (stereo not given),x,x,x,i,x,x
COC(OC)c1ccc(C#N)c(SCc2ccccc2)n1,-3%,0,14µM*,i,i,-2%
CC1=C(C(=O)OCc2ccccc2)C(c2ccccc2Cl)NC(=O)N1CCCC(=O)O (stereo not given),-2%,2,u,i,i,-4%
Cc1ccc(C2=NC(C)(C)N=C2SCC(=O)Nc2ccc(Cl)cc2)cc1,-16%,2,35µM*,i,i,-9%
O=C(CCSc1ccccc1Cl)Nc1cccc([N+](=O)[O-])c1,2%,-2,18µM*,i,i,2%
COC(=O)N1C(=O)[C@@](c2ccccc2)(C2CCCCC2)N1C(=O)OC,1%,1,18µM*,i,i,1%
COc1cc(OC)c(OC)cc1/C=C/c1ccc2ccccc2[n+]1C,x,x,x,x,x,-20%
S=C(NCC1(c2ccccc2)CCCC1)Nc1ccccc1,-4%,0,u,i,5µM*,8%
O=C(CN1N=C(c2ccc(Cl)cc2)CCC1=O)NCc1ccc(F)cc1,x,x,17%,i,i,x
CCn1c(CNC(=O)C2CCCCC2)cc2ccccc21,-5%,-52*,-3%,i,i,4%
COc1ccc(NC(=O)c2cccc3c(-c4cccnc4)coc23)cc1,x,-5,10µM*,i,i,12%
CCN(CC)c1ccc(/C=C/c2nc3ccccc3s2)cc1,-1%,x,x,x,x,x
CCNC(=O)Nc1cc(OC)c(OC)cc1C(=O)O,-2%,-1,2%,i,i,0%
Cc1ccc(C)c2nc3sc(C(=O)N4CCCc5ccccc54)c(N)c3cc12,0%,1,-5%,i,i,1%
C[C@@H]1CCCCO[C@@H](CN(C)S(=O)(=O)c2ccccc2)[C@@H](C)CN([C@H](C)CO)C(=O)c2cc(NS(=O)(=O)c3ccc(F)cc3)ccc2O1,x,-1,21%,14µM*,i,-2%
Cc1nn(-c2ccccc2)c2sc(C(=O)NCCc3ccc(Cl)cc3)cc12,x,x,x,i,x,x
Cc1n[nH]c(C)c1N=Nc1ccc(Br)cc1,-4%,-2,3.5µM*,i,i,-19%
CCc1ccccc1C1=CC(=O)C[C@H](c2ccc(OC)cc2)C1,0%,0,u,i,u,5%
